Several values for one entry are separate records, joined by “and”; a condition that tells them apart may be missing. Equal values may be shown once. The campaign covered roughly 9,900 compounds. About 90 (0.9%) were called active. About 2% were inconclusive and are not listed. Shown is part of a subset that was picked to be rich in actives. Values without a mark were called inactive.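 Rule for the calls: active = mean normalized replicate activity at least 50 and at least half of replicates each reaching 50; inconclusive = only one of the two criteria met; inactive = neither criterion met.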

A short description of this assay: reduction of CTGF mRNA in DLD1 cells – DLD1 colon cancer cells, RT-qPCR, single point, primary screen (AID 743449).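 Note: 0% = neutral control wells and 100% = dasatinib control wells; higher means stronger suppression of CTGF expression like dasatinib.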 The note with it: 24 h, at 12.5 µM, hits give high values. For orientation: Quantitative PCR measures a nucleic acid by following its amplification.
For the molecule `O=C(c1cnccn1)N1C[C@@H]2N[C@H](C1)C2c1ccc(/C=C/c2ccccc2)cc1` (some centres undefined), the inhibition (as a rule, the drop in the measured response relative to a control, in per cent) is -30.1% and 19.5%.

Turning to `COCC(=O)N1CC[C@@H]2[C@H]1c1cc(C#Cc3ccc(F)cc3)ccc1N[C@@H]2CO`, the inhibition is 22.4%.

Regarding `COc1ccc(NC(=O)N(C)C[C@@H]2Oc3c(NC(=O)CCCCCC(=O)Nc4ccccc4N)cccc3C(=O)N([C@@H](C)CO)C[C@H]2C)cc1`, the inhibition is 1.84%.

In the case of `COc1ccccc1S(=O)(=O)N1CC[C@@H]2[C@@H](CO)N(C)c3ccc(-c4cccc(C#N)c4)cc3[C@@H]21`, the inhibition is 32%.

Regarding `CO[C@@H]1CC[C@@H]2CCOc3ccc(C#N)cc3C(=O)N(C)[C@H](C)C(=O)N(C)C[C@H]1O2`, the inhibition was -48.9%.

For `O=C(Nc1ccc(C(F)(F)F)cc1)Nc1ccc2c(c1)[C@H]1C[C@H](CC(=O)N3CCc4ccccc4C3)O[C@@H](CO)[C@H]1O2`, the inhibition is 57.2% (active).

`CN1C(=O)c2cc(NC(=O)Cc3cccs3)ccc2OC[C@H]2O[C@H](CC(=O)NCCc3ccncc3)CC[C@@H]21`: the inhibition was -70.9%.

Consider `CCCC(=O)Nc1ccc2c(c1)C(=O)N(C)C[C@H](OC)[C@@H](C)CN(Cc1ccc(F)cc1)[C@H](C)CO2`, for which the inhibition was -14.1%.

In the case of `CO[C@H](CN(C)Cc1ccc2c(c1)OCO2)[C@@H](C)CN(C(=O)Nc1ccc(F)cc1)[C@H](C)CO`, the inhibition was -17.7%.

Take `Cc1noc(C)c1S(=O)(=O)N(C)C[C@H]1OCCCC[C@H](C)Oc2ccc(NC(=O)CCC(F)(F)F)cc2C(=O)N([C@@H](C)CO)C[C@@H]1C`: the inhibition is 8.01%.

Take `Cc1noc(C)c1NC(=O)N(C)C[C@@H]1Oc2cc(C#CCN(C)C)ccc2S(=O)(=O)N([C@H](C)CO)C[C@H]1C`: the inhibition is -1.27%.

Take `CC(C)NC(=O)N[C@H]1CC[C@H](CC(=O)NCCCN(C)C)O[C@@H]1CO`: the inhibition is 12%.

As to `C[C@H]1CN([C@@H](C)CO)C(=O)c2cccc(NC(=O)c3ccc(-c4nccs4)cc3)c2O[C@@H]1CN(C)C(=O)Nc1ccc(C(F)(F)F)cc1`, the inhibition was 72.5% (active).

For the molecule `CC(C)[C@H]1C(=O)N[C@H](c2cccc(Cl)c2)CC=CC[C@H](C)Oc2ccccc2C(=O)N1C` (mixture of isomers), the inhibition is -2.2%.

As for `O=C(CN1CCOCC1)N1CC(=O)N2[C@H](CO)[C@H](c3ccc(-c4cccc(F)c4)cc3)[C@@H]2C1`, the inhibition is -2.97%.

As for `Cc1ccc(S(=O)(=O)N[C@@H]2C=C[C@@H](CC(=O)NCc3ccc(Cl)c(Cl)c3)O[C@H]2CO)cc1`, the inhibition is 31%.

As for `COc1ccc(-c2ccc([C@H]3[C@H](CO)N4C(=O)CN(C(=O)C5CC5)C[C@@H]34)cc2)cc1`, the inhibition is 4.63%.

Regarding `C[C@@H](NC(=O)C[C@H]1C=C[C@H](NS(=O)(=O)c2cccc(F)c2)[C@H](CO)O1)c1ccccc1`, the inhibition was -23.7%.

Regarding `C[C@H](CO)N1C[C@H](C)[C@@H](CN(C)S(=O)(=O)c2cccs2)Oc2ccc(NC(=O)Nc3cccc4ccccc34)cc2C1=O`, the inhibition was 3.66%.

Regarding `COc1ccccc1-c1cccc(-c2nc(C(=O)NCc3ccncc3)cc3c2[C@H](CCO)N([S@@](=O)C(C)(C)C)C3)c1`, the inhibition is 19.4%.

On to `C[C@H](O)C#Cc1ccc([C@@H]2[C@H]3CN(C(=O)c4ccc5c(c4)OCO5)CCCCN3[C@H]2CO)cc1`, for which the inhibition is -48.5%.

Take `CN1C(=O)c2cc(NC(=O)Cc3cccs3)ccc2OC[C@@H]2O[C@@H](CC(=O)NCCc3ccncc3)CC[C@H]21`: the inhibition is 60.1% (active).

As for `CN1C(=O)c2cc(NC(=O)c3cccc(Cl)c3)ccc2OC[C@H]2O[C@H](CC(=O)NC3CCCCC3)CC[C@H]21`, the inhibition was -12.4%.

For `COc1ccc(S(=O)(=O)Nc2ccc3c(c2)C(=O)N([C@@H](C)CO)C[C@@H](C)[C@@H](CN(C)Cc2ccc(C(F)(F)F)cc2)OCCCC[C@H](C)O3)cc1`, the inhibition was -37.9%.

On to `C[C@@H]1CC=CC[C@@H](c2cccc(Cl)c2)NC(=O)[C@@H](Cc2ccccc2)N(C)C(=O)c2ccccc2O1` (mixture of isomers), for which the inhibition is 67.5% (active).

With `CC(C)(C)[S@@](=O)N1Cc2cc(C(=O)NCCN3CCCC3)nc(-c3cccc(-c4ccc(C#N)cc4)c3)c2[C@H]1CCO`, the inhibition was -8.4%.

For the molecule `NCC[C@H]1CC[C@@H](NC(=O)NC2CCCCC2)[C@H](CO)O1`, the inhibition was 53% (active).

Take `CCC(=O)N1C[C@@H](C)[C@@H](OC)CN(C)C(=O)c2cc(NC(=O)Nc3ccc(Cl)cc3)ccc2OC[C@H]1C`: the inhibition is -27.4%.

Take `C[C@@H]1CN([C@@H](C)CO)S(=O)(=O)c2ccc(C#Cc3cccc(F)c3)cc2O[C@H]1CN(C)S(=O)(=O)c1cn(C)cn1`: the inhibition was 8.89%.

For `COc1ccccc1-c1ccc2c(c1)[C@@H]1[C@@H](CCN1S(=O)(=O)c1ccc(C)cc1)[C@H](CO)N2`, the inhibition is 37.4%.

Turning to `COCC(=O)N1CC(=O)N2[C@H](CO)[C@@H](c3ccc(C#CC4CC4)cc3)[C@H]2C1`, the inhibition is 62.3% (active).

In the case of `COc1ccc([C@H]2C/C=C\C[C@H](c3ccc4c(c3)OCO4)NC(=O)[C@H](c3ccccc3)CC(=O)N2)c(OC)c1`, the inhibition is -62.1%.

On to `CO[C@H]1CC[C@H]2CCOc3c(C#N)cccc3C(=O)N(C)C[C@@H](OC)[C@@H](C)C(=O)N(C)C[C@H]1O2`, for which the inhibition is -18.4%.

As to `CO[C@@H](CN(C)S(=O)(=O)c1cccc(Cl)c1)[C@H](C)CN(C(=O)Nc1ccccc1F)[C@H](C)CO`, the inhibition is -17%.

In the case of `COc1cccc(NC(=O)N2C[C@H](O)COC[C@H]3O[C@H](CC(=O)N(C)C)CC[C@@H]32)c1`, the inhibition was -3.69%.

Regarding `COCCNC(=O)C[C@@H]1C[C@H]2c3cc(NC(=O)CN(C)C)ccc3O[C@H]2[C@H](CO)O1`, the inhibition is 0.098%.

Turning to `C[C@@H]1CN([C@H](C)CO)C(=O)c2ccccc2-c2ccccc2CO[C@@H]1CN(C)Cc1ccccc1C(F)(F)F`, the inhibition is 69.6% (active).

Turning to `CC(C)N(C[C@H]1N[C@H](CO)[C@H]1c1ccccc1)S(=O)(=O)c1ccccc1`, the inhibition was -1.38%.

With `COCCNC(=O)c1cc2c(c(-c3cccc(C4=CCCCC4)c3)n1)[C@@H](CCO)N([S@](=O)C(C)(C)C)C2`, the inhibition was -10.8%.

Consider `Cc1cccc(S(=O)(=O)N2C[C@H](O)COC[C@@H]3O[C@@H](CC(=O)Nc4ccccc4)CC[C@H]32)c1`, for which the inhibition is 8.1%.

For the molecule `CN1C(=O)c2cc(NC(=O)Cc3cccs3)ccc2OC[C@H]2O[C@@H](CC(=O)NCCc3ccncc3)CC[C@@H]21`, the inhibition is -83.9%.

For the molecule `C[C@H]1CN([C@@H](C)CO)C(=O)c2cc(C#Cc3ccccc3)cnc2O[C@@H]1CN(C)C(=O)c1ccccc1`, the inhibition is 34.5%.

For the molecule `NCC[C@@H]1CC[C@@H](NC(=O)NC2CCCCC2)[C@@H](CO)O1`, the inhibition is 5.69%.

As for `COc1ccccc1NC(=O)N1CCCCN2[C@H](C1)[C@@H](c1ccc(-c3cccc(C#N)c3)cc1)[C@@H]2CO`, the inhibition was -9.55%.

As to `COCC#Cc1ccc([C@H]2[C@@H](CO)N3CCCCN(Cc4cccnc4)C[C@H]23)cc1`, the inhibition is -7.41%.

On to `CO[C@@H]1CN(C)C(=O)c2ccc(NC(=O)c3nc4ccccc4s3)cc2OC[C@@H](C)N(Cc2cccnc2)C[C@H]1C`, for which the inhibition is 68.4% (active).

On to `CCN1Cc2cc(C(=O)Nc3nccs3)nc(-c3cccc(C4=CCCC4)c3)c2[C@H]1CCO`, for which the inhibition is -15.8%.

On to `Cc1ccc(S(=O)(=O)N[C@H]2C=C[C@H](CC(=O)NCc3ccc(Cl)c(Cl)c3)O[C@@H]2CO)cc1`, for which the inhibition was -5.24%.

Regarding `COCC(=O)N1CC(=O)N2[C@H](CO)[C@H](c3ccc(C#CC4CC4)cc3)[C@@H]2C1`, the inhibition is -14.5%.

As to `CCCC#Cc1ccc([C@@H]2[C@H]3CN(S(=O)(=O)c4ccccc4C)CC(=O)N3[C@H]2CO)cc1`, the inhibition was 26.1%.

For `CCNC(=O)c1cc2c(c(-c3cccc(-c4cncnc4)c3)n1)[C@H](CCO)N(C(C)=O)C2`, the inhibition was -8.43%.

As for `CNC[C@H]1OCc2ccccc2-c2ccccc2C(=O)N([C@H](C)CO)C[C@H]1C`, the inhibition is -6.87%.

In the case of `N#Cc1cccc(-c2ccc3c(c2)[C@@H]2[C@@H](CCN2S(=O)(=O)c2ccc(F)cc2)[C@H](CO)N3)c1`, the inhibition was 63% (active).

On to `O=C(CC1CC1)N1CC(=O)N2[C@@H](CO)[C@H](c3ccc(C#Cc4cccc(F)c4)cc3)[C@@H]2C1`, for which the inhibition was 33%.

Take `CO[C@@H]1CN(C)C(=O)c2cc(NC(=O)Nc3cccc(Cl)c3)ccc2OC[C@@H](C)N(C(=O)Nc2c(C)noc2C)C[C@H]1C`: the inhibition is 19.6%.

In the case of `COc1cccc(C#Cc2ccc3c(c2)O[C@@H](CN(C)C(=O)CN2CCOCC2)[C@@H](C)CN([C@@H](C)CO)S3(=O)=O)c1`, the inhibition was 50.7% (active).

With `CCCN1C[C@H](C)[C@H](OC)CN(C)C(=O)c2ccc(NS(=O)(=O)c3cn(C)cn3)cc2OC[C@H]1C`, the inhibition is -8.06%.

Take `COc1ccc(C(=O)N2C[C@@H]3[C@H](c4ccccc42)[C@H](CO)N3C(=O)NC(C)C)cc1`: the inhibition is -12.1%.

For `CC(=O)N1CCCCN2[C@@H](CO)[C@@H](c3ccc(-c4ccccc4)cc3)[C@@H]2C1`, the inhibition was -12.5%.

As for `C[C@H](CO)N1C[C@H](C)[C@H](CN(C)C(=O)Nc2ccc(-c3cccs3)cc2)OCc2cnnn2CCCC1=O`, the inhibition is 13.8%.

On to `CO[C@H]1CN(C)C(=O)c2cc(NC(=O)Nc3ccccc3F)ccc2OC[C@H](C)N(CCC(F)(F)F)C[C@@H]1C`, for which the inhibition was 65.1% (active).

On to `CCC(=O)N1C[C@@H](C)[C@@H](OC)CN(C)C(=O)c2cc(NC(=O)Nc3ccc(Cl)cc3)ccc2OC[C@@H]1C`, for which the inhibition is 15%.

For the molecule `C[C@H](O)C#Cc1ccc([C@H]2[C@@H](CO)N3CCCCN(C(=O)c4ccc5c(c4)OCO5)C[C@@H]23)cc1`, the inhibition is 53.3% (active).

Regarding `C[C@H]1CC=CC[C@H](c2ccc(F)cc2)NC(=O)[C@H](Cc2ccccc2)N(C)C(=O)c2ccccc2O1` (mixture of isomers), the inhibition was -3.91%.

The values are drawn from PubChem BioAssay AID743449 (Broad Institute, 2014).
